The results in this text go back to PubChem BioAssay (Tox21).

Values joined by “and” are separate entries in the source; they are usually repeats but may differ in a detail not shown here. Equal values may be shown once. Results filed as inconclusive are left out. The source holds several records for some structures; these can differ, active in one and inactive in another. Active and inactive are the calls of the source. Calls come from the whole dose curve; as a rule, active = well fitted inhibition curve with a large enough effect in the repeat runs; inconclusive = weak or mixed curves; inactive = no such curve, though single readings can be large or run the other way.
% is set by controls: 0 for no effect and ±100 for the full control effect; potency is the fitted concentration of half-maximal effect.

Chain of Cytochrome P450 1A2 (Homo sapiens) (P05177 whole entry, looked up): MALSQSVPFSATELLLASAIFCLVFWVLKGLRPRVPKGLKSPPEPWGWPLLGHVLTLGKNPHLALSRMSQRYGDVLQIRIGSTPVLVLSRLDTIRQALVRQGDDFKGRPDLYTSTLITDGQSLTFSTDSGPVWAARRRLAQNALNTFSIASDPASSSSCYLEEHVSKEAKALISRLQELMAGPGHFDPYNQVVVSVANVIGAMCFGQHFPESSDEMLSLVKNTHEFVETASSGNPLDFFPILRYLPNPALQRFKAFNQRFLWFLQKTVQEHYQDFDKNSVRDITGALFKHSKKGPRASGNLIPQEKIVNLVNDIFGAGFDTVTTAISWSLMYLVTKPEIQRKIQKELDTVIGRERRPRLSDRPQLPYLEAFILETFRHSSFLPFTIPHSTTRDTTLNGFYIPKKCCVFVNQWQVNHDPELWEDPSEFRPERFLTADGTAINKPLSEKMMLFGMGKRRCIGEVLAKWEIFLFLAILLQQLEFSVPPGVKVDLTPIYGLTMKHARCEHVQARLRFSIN

This assay addresses Cytochrome P450 1A2 (Homo sapiens) (UniProt P05177). Put plainly: Cytochrome P450 Family 1 Subfamily A Member 2 (CYP1A2) small molecule antagonists: luciferase reporter qHTS assay (AID 1671199). Note: nearly all actives have a fitted effect of over 50% in size. As to conditions: P450-Glo CYP1A2 enzyme, luciferin luminescence, 1 h; series mostly up to 115 µM; activity change, negative = inhibition: at the top concentration. An outline of the steps: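 P450-Glo CYP1A2 enzyme–proluciferin substrate mix with compound 10 min at room temperature, then NADPH regeneration 1 h at room temperature. Luciferin detection reagent added, luminescence read after 20 min; furafylline positive control.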
Consider `CCCCCCCCCCCCCO`, for which the Potency entry was “inactive and 26.1 µM (active)”.
Regarding `C=CCOC(=O)C(=C)C`, the “activity change, negative = inhibition” value is -10% (inactive).
For the compound `NCCOCCO`, the “activity change, negative = inhibition” value was -20.8% (inactive).
For the compound `CCCCCC=O`, the Potency entry was “inactive”.
On to `CC(=O)[C@H]1CC[C@H]2[C@@H]3CC=C4C[C@@H](O)CC[C@]4(C)[C@H]3CC[C@]12C`, for which the Potency result was “inactive”.
For `OC[C@@H](O)[C@@H](O[C@@H]1O[C@H](CO)[C@H](O)[C@H](O)[C@H]1O)[C@H](O)[C@@H](O)CO`, the Potency was 35.1 µM (active) and inactive.
`C=C[C@H]1CN2CC[C@H]1C[C@@H]2[C@@H](O)c1ccnc2ccc(OC)cc12`: the Potency result is “inactive”.
In the case of `CCCCCCCCCCC(CO)CCCCCCCC` (configuration not stated), the “activity change, negative = inhibition” value is -10.6% (inactive).
On to `CCO[Si](CCCNC(N)=O)(OCC)OCC`, for which the “activity change, negative = inhibition” value was -4.62% (inactive).
For the compound `Nc1ccc2c(O)cc(S(=O)(=O)O)cc2c1`, the “activity change, negative = inhibition” value was -14.3% (inactive).
In the case of `CCCN1C=CN(C)C1`, the Potency result is “inactive”.
`C[C@]12C=CC(=O)C=C1CC[C@H]1[C@@H]3C[C@@H](O)[C@](O)(C(=O)CO)[C@@]3(C)C[C@H](O)[C@@]12F`: the Potency result was “inactive”.
`CC(C)=CCO`: the “activity change, negative = inhibition” value is -11.8% (inactive).
As for `CC(C)(C)c1cccc(C(C)(C)C)c1O`, the Potency is 39 µM (active) and 63.3 µM (active).
In the case of `CCCCCC1C(=O)CCC1CC(=O)OC` (configuration not stated), the Potency is 28 µM (active) and 28.3 µM (active).
For `C=C[Si](OCCOC)(OCCOC)OCCOC`, the “activity change, negative = inhibition” value is -19.6% (inactive).
With `Cc1ccc(/C(=C\CN2CCCC2)c2ccccn2)cc1`, the “activity change, negative = inhibition” value was -12.2% [at 53 µM] (inactive).
On to `O=C(O)CCCC(=O)O`, for which the Potency was 34.9 µM (active) and inactive.
Consider `NCCN`, for which the “activity change, negative = inhibition” value was -3.98% (inactive).
On to `c1ccc2ncccc2c1`, for which the Potency entry is “inactive and 35.6 µM (active)”.
Take `Cc1ccc2c(c1)C(=O)OC2=O`: the Potency entry was “inactive”.
On to `NC[C@H](O)c1ccc(O)c(O)c1`, for which the Potency entry was “inactive”.
